# Active and inactive are the calls of the source.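 Rule for the calls: active = relative FRET score above 0.01, or acceptor fluorescence over 30% below the sample-well median; inactive = the rest.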
# Target: Protein Rev (Human immunodeficiency virus type 1 group M subtype B (isolate WMJ22)) (UniProt P05866)
# Assay: HIV-1 Rev-RRE binding inhibitors, retest, confirmation, biochemical, FRET, acceptor and relative FRET calls (AID 837);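 note: relative FRET combines rise in Cy5 acceptor with fall in fluorescein donor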
# Settings: Fl-Rev peptide / Cy5-RRE RNA FRET, 1536-well; at 8 µM
# Chain of Protein Rev (Human immunodeficiency virus type 1 group M subtype B (isolate WMJ22)) (P05866 whole entry, looked up): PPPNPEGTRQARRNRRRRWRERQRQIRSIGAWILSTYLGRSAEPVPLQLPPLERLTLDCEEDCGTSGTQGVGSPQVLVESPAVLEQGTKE
row,Structure (SMILES),outcome
1,COc1cccc(Nc2nc(NCC3CCCO3)c3ccccc3n2)c1 (stereo not given),inactive
2,COc1ccc(CSc2nnc(C)n2N)cc1,inactive
3,CCN(CC)CC(O)COCCC12CC3CC(CC(C3)C1)C2 (stereo not given),inactive
4,CCCCCCC1CC(CSC(=N)N)OC1=O (stereo not given),inactive
5,Cc1c(Cl)cccc1Nc1nc(N)nc(CN2CCCCCC2)n1,inactive
6,CCCCOC(=O)Cn1c(=N)n(CCN(CC)CC)c2ccccc21,inactive
7,c1ccc(COc2ccc(OCCCCN3CCCCC3)cc2)cc1,inactive
8,CCOc1cc(CNCCCN2CCOCC2)ccc1OCC(=O)Nc1cccc2ccccc12,inactive
9,CCN1C2=NCCCN2c2cc(C)c(C)cc21,inactive
10,C=CCn1c(=N)n(CC(O)COc2ccc(OC)cc2)c2ccccc21 (stereo not given),inactive
11,NCCCCCc1nnc(SCc2ccccc2Cl)o1,inactive
12,Cc1cc(Cl)c(OCCCNCc2ccccc2)c(Br)c1,inactive
13,O=C(CN1C2=NCCN2c2ccccc21)c1ccc(Br)cc1,active
14,O=c1[nH]c(Nc2ccc(F)cc2)cc2ccccc12,inactive
15,C1=C2C[N+]3(CCCC3)CC2Cc2ccc3ccccc3c21 (stereo not given),inactive
16,CCN(CC)CCOCCOc1cc(C)c(Cl)c(C)c1,inactive
17,OC(CNC1CCCC1)COc1c(F)cc(Br)cc1F (stereo not given),inactive
18,OC(COc1ccc2cc(Br)ccc2c1)CN1CCCC1 (stereo not given),inactive
19,C[n+]1c2n(c3ccccc31)N=C(c1ccc(Br)cc1)CS2,inactive
20,O=C(NCCCO)Nc1ccc2nc(-c3ccco3)c(-c3ccco3)nc2c1,inactive

row,Structure (SMILES),outcome
1,CN(C)CC(O)COc1ccc(C(C)(C)c2ccc(OCC(O)CN(C)C)cc2)cc1 (stereo not given),inactive
2,COc1ccc(/C=C/c2cc(-c3ccc(C)cc3)o[n+]2C)cc1,active
3,CN1/C(=C\C=Nc2ccc3ccccc3c2)C(C)(C)c2ccccc21,inactive
4,Cc1ccc(C2C3=C(NCCN=C3c3ccccc3)C(=O)N2c2ccccc2)cc1 (stereo not given),inactive
5,C=CCNCCCCOc1c(Cl)cc(C)cc1Br,inactive
6,N=c1n(Cc2ccccc2)c2ccccc2n1CC(O)c1ccco1 (stereo not given),inactive
7,O=C(Nc1nccs1)c1cc2c(s1)-c1ccccc1OC2,inactive
8,CCN(N=Nc1cccc([N+](=O)[O-])c1)c1cccc([N+](=O)[O-])c1,inactive
9,Nc1[nH]c(=S)[nH]c(=O)c1-c1ccccc1,inactive
10,CCN(CC)CCCNC(=O)c1cc(-c2ccc(Cl)cc2)on1,inactive
11,COc1ccccc1NC1=NC(c2ccc(Cl)cc2)N=C(N)N1 (stereo not given),active
12,CC(Nc1nc(N2CCCCC2)nc2ccccc12)c1ccccc1 (stereo not given),inactive
13,CCOC(=O)c1cnc(SC)nc1Sc1ccccc1Cl,inactive
14,CCOC(=O)Cn1c(=N)n(Cc2ccccc2)c2ccccc21,inactive
15,COc1ccc(C2N=C(N)N=C(N)N2c2ccc(C)cc2)cc1 (stereo not given),active
16,CCC(C)(C)c1ccc(OCCN2C(=O)NC(C)(C)C2=O)cc1,inactive
17,COc1cccc(-c2cc(C(F)(F)F)nc(N3CCC(C)CC3)n2)c1,inactive
18,O=C(N/N=C/c1ccc(F)cc1)c1cc(-c2ccco2)nc2ccccc12,active; quenches the donor
19,CC1=NN(c2ccccc2)C(=O)C1N=Nc1ccc(N)cc1 (stereo not given),active; fluoresces like the acceptor
20,C[n+]1c2n(c3ccccc31)N=C(c1ccc(Cl)cc1)CS2,active

# From PubChem BioAssay AID837 (The Scripps Research Institute Molecular Screening Center, 2007)
